Test results taken from PubChem BioAssay AID1479 (National Center for Advancing Translational Sciences (NCATS), 2009).
The whole screen tested about 280,000 compounds, of which about 820 (0.29%) were called active. Where a call stands in place of a potency, no number is given. Not shown: some 1% with an inconclusive outcome. Calls come from the whole dose curve; as a rule, active = well fitted curve in either direction with a large enough effect; inconclusive = small, poorly fitted or top-dose-only effect; inactive = flat fitted curve, though single readings scatter. The sample as a whole holds a higher share of actives than the screen did.

Test: Total Fluorescence Counterscreen for Inhibitors of the Interaction of Thyroid Hormone Receptor and Steroid Receptor Coregulator 2
Conditions: TRb/SRC2 Texas Red total fluorescence interference; series mostly up to 106 µM
Source text: NIH Molecular Libraries Probe Production Network [MLPCN]
NIH Chemical Genomics Center [NCGC]
Assay Provider: R. Kip Guy, St. Jude Children's Research Hospital
Thyroid receptor (TR) regulates many homeostatic processes including basal metabolism, cardiovascular function, body weight, and lipid trafficking. TR modulators are potential therapeutics for obesity and hyperlipidemias but current thyroid analogs have undesirable side effects, particularly cardiac stimulation. To identify inhibitors that specifically prevent the interaction of TR with the steroid receptor […] 2 (SRC2), a fluorescence polarization assay was screened. This assay detects interaction of the ligand-binding domain of human TRb with a Texas Red labeled SRC2 peptide, corresponding to a 20 amino acid region of the nuclear receptor interaction domain (Arnold et al., 2006). Total fluorescence (555 nm excitation and 632 nm emission) was measured to identify potential fluorescent and light absorbing compounds. Such compounds may be artifacts that interfere with the fluorescence polarization assay.
Arnold, L. A.; Estebanez-Perpina, E.; Togashi, M.; Shelat, A.; Ocasio, C. A.; McReynolds, A. C.; Nguyen, P.; Baxter, J. D.; Fletterick, R. J.; Webb, P.; Guy, R. K. A high-throughput screening method to identify small molecule inhibitors of thyroid hormone receptor coactivator binding. Sci STKE 2006, p 13.
NCGC Assay Protocol Summary:
For screening, 5 uL/well 0.6 uM TRb and 20 nM SRC2 Texas Red in protein buffer (20mM Tris hydrochloride, 100mM NaCl, 10% glycerol, 1mM EDTA, 0.01% NP-40, 1mM DTT, 1uM T3 and 5% DMSO) was dispensed into black solid 1536-well plates (Grenier) using a solenoid-based dispenser. Following transfer of 23 nL compound or DMSO vehicle by a pin tool, the plates were centrifuged 15 s at 1000 RPM and incubated 5 hr at ambient temperature. The plates were read by an Envision (Perkin Elmer) to detect fluorescence polarization of SRC2 Texas Red (555 nm excitation and 632 nm emission). Data were normalized to unbound (all components except TRb) and bound SRC2 Texas Red controls. Total fluorescence (TF) was calculated as follows: TF = S + 2P where S and P are fluorescence readings in the parallel and perpendicular channels, respectively.
Keywords: NIH Roadmap, MLPCN, MLI, MLSMR, qHTS, NCGC, qHTS, thyroid hormone receptor, steroid receptor coactivator, fluorescence polarization
Potency is the fitted concentration of half-maximal effect; tags give direction and shape of the fitted curve or compound fluorescence and quenching.

| Compound | Potency |
| --- | --- |
| Cn1c2ccccc2c(=O)c2c(O)cccc21 | inactive |
| COc1ccc(-c2c(C)nn3c(N4CCC(C(=O)NCCC(C)C)CC4)cc(C)nc23)cc1OC | inactive |
| O=S(=O)(c1cccs1)N1CCN(Cc2ccccc2)CC1 | inactive |
| COc1cc(OC)cc(C(=O)Nc2ccc3nc(Nc4cccc(C(F)(F)F)c4)cc(C)c3c2)c1 | inactive |
| COc1cccc(NC(=O)C2CCN(c3cc(C)nc4c(-c5ccc(Cl)cc5)c(C)nn34)CC2)c1 | 89.1 µM [quencher] (active) |
| COc1cc(OC)cc(-c2nc3nc(C)c(CCC(=O)Nc4ccccc4)c(C)n3n2)c1 | inactive |
| O=C(NCCc1ccccc1)c1cnc2sc(N3CCCC3)nn2c1=O | inactive |
| Cc1ccc(CN2CCCn3nc(C(=O)NCc4ccccc4Cl)cc3C2=O)cc1 | inactive |
| COCCNC(=O)Nc1ccc2nc(-c3ccco3)c(-c3ccco3)nc2c1 | 28.2 µM [quencher] (active) |
| CCC(C(=O)NCc1ccc(OC)cc1)n1nc(C)n2c(cc3occc32)c1=O (centres undefined) | inactive |
| CCOc1cccc(NC(=O)c2ccc(F)c(S(=O)(=O)N(CC)c3cccc(C)c3)c2)c1 | inactive |
| O=C(c1ccco1)n1nc(-c2ccc(Cl)cc2)nc1NCc1ccccc1 | inactive |
| COc1cccc(CNC(=O)c2ccc3c(c2)sc2nc(-c4cccc(OC)c4)cn23)c1 | inactive |
| CC(C)CCCCCOC(=O)CS | inactive |
| Cc1cccc(-n2ccnc2SCC(=O)Nc2cccc3ccccc23)c1C | inactive |
| Cc1nc2nc(SCC(=O)NC3CCC(C)CC3)nn2c(C)c1Cc1ccccc1Cl (centres undefined) | inactive |
| O=C(Oc1ccc([N+](=O)[O-])cc1)c1ccc(Cl)c(S(=O)(=O)N2CCCCC2)c1 | 0.316 µM [quencher] (active) |
| COc1ccc2c(CN3CCN(S(=O)(=O)c4cccs4)CC3)cc(=O)oc2c1 | inactive |
| O=c1cc(-c2ccc(O)c(O)c2)oc2cccc(O)c12 | inactive |
| CCCOc1ccc(N/C=C/C(=O)C(C)(C)C)cc1 | inactive |
| COc1ccc(-c2cn(-c3ccc(OC)cc3)c(=S)[nH]2)cc1 | inactive |
| Cc1c(Cl)cccc1NC(=O)C1CCCN(c2ncnc3onc(C)c23)C1 (centres undefined) | inactive |
| COc1cccc(CNC(=O)c2ccc3c(c2)N(Cc2ccc(C(F)(F)F)cc2)C(=O)c2ccccc2S3)c1OC | 31.6 µM [quencher] (active) |
| CCN(CC)c1nn2c(=O)c(C(=O)NCCc3ccccc3)cnc2s1 | inactive |
| Cc1ccc(NC(=O)c2ccc(CN3CC(=O)N4CCCCC4C3=O)cc2)c(Cl)c1 (centres undefined) | 70.8 µM [quencher] (active) |
| Cc1ccc(-n2c(SCC(=O)c3ccccc3)nc3c([nH]c4ccccc43)c2=O)cc1 | inactive |
| Cc1ccccc1CNC(=O)CCc1cn(Cc2ccccc2C)c2ccccc12 | inactive |
| Cn1c(=O)n(C)c2cc(C(=O)Nc3ccc4c(c3)OCO4)ccc21 | inactive |
| Cc1c(NC(=O)C(C)(C)C)cccc1-c1nc2ccccc2s1 | inactive |
